For 29 compounds, outcome, Potency and activation results are on record in PubChem BioAssay (Tox21).

Several values for one entry are separate records, joined by “and”; a condition that tells them apart may be missing. Equal entries are not always repeated. More than one record can exist for a structure, and the calls need not agree. Activity calls are given as the source filed them. Unless noted, calls come from the whole dose curve.

Assay [1] relates to thyroid hormone receptor (rat, GH3 cells). The assay can be described thus: qHTS assay to identify small molecule agonists of the thyroid receptor (TR) signaling pathway (AID 743066). The settings on record: GH3.TRE-Luc cells, TR agonist luciferase, 24 h; series mostly up to 83.9 µM.
Assay [2] in a line: qHTS assay to identify small molecule antagonists of the estrogen receptor alpha (ER-alpha) signaling pathway - cell viability counter screen (AID 743074). Note: nearly all actives have a fitted effect of over 45% in size. The settings on record: ERalpha-bla HEK293 viability, CellTiter-Glo luminescence, 18 h; series mostly up to 69.4 µM. Background: In qHTS, concentration-response curves come from the screen itself.
The target in assay [3] is Estrogen receptor (Homo sapiens) (UniProt P03372). The assay can be described thus: qHTS assay to identify small molecule agonists of the estrogen receptor alpha (ER-alpha) signaling pathway (AID 743075). Note: potency is the fitted concentration of half-maximal effect. The settings on record: HEK293 ER-alpha-UAS-bla, beta-lactamase FRET ratio, 18 h; series mostly up to 70.1 µM.
Assay [4] shares this target. The assay can be described thus: qHTS assay to identify small molecule agonists of the estrogen receptor alpha (ER-alpha) signaling pathway using the BG1 cell line (AID 743079; active = well fitted curve in the direction sought with a large enough effect in the repeat runs; inconclusive = weak or mixed curves; inactive = no such curve, though single readings can be large; an effect the other way counts as inactive or inconclusive; note: nearly all actives have a fitted effect of over 20% in size; note: potency is the fitted concentration of half-maximal effect). The settings on record: BG1Luc4E2 cells, ERE-luciferase agonist, 22 h; activation: at 70.3 µM (top of the series).
The nature of assay [5]: qHTS assay to identify small molecule antagonists of the estrogen receptor alpha (ER-alpha) signaling pathway using the BG1 cell line (AID 743080).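 Note: BG1 cells stimulated with 17beta-estradiol alongside compound; nearly all actives have a fitted effect of over 25% in size.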 Note: potency is the fitted concentration of half-maximal effect. The settings on record: BG1Luc4E2 ERE-luciferase antagonist mode, luminescence; series mostly up to 70.3 µM. In a few lines:
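Readout is ONE-Glo luminescence, taken 30 min at room temperature after reagent addition, preceded by a CellTiter-Fluor viability read; BG1-Luc-4E2 cells had received compound and 17beta-estradiol for 21.5 h at 37 C.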

The nature of assay [6]: qHTS assay to identify small molecule antagonists of the estrogen receptor alpha (ER-alpha) signaling pathway using the BG1 cell line - cell viability counter screen (AID 743081; active = well fitted curve in the direction sought with a large enough effect in the repeat runs; inconclusive = weak or mixed curves; inactive = no such curve, though single readings can be large; an effect the other way counts as inactive or inconclusive;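 note: compound given together with 17beta-estradiol as the ER stimulus; nearly all actives have a fitted effect of over 45% in size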). The settings on record: BG1Luc4E2 viability, CellTiter-Fluor, 22 h; series mostly up to 70.3 µM.
For another assay, the target named is Aromatase (Homo sapiens) (UniProt P11511). The assay can be described thus: qHTS assay to identify aromatase inhibitors (AID 743083; active = well fitted curve in the direction sought with a large enough effect in the repeat runs; inconclusive = weak or mixed curves; inactive = no such curve, though single readings can be large; an effect the other way counts as inactive or inconclusive; note: nearly all actives have a fitted effect of over 55% in size; note: potency is the fitted concentration of half-maximal effect). The settings on record: MCF-7 aro ERE, testosterone-driven ERE luciferase, 24 h; series mostly up to 70.3 µM.
For assay [7], the target named is Estrogen receptor (Homo sapiens) (UniProt P03372). The assay can be described thus: qHTS assay to identify small molecule antagonists of the estrogen receptor alpha (ER-alpha) signaling pathway (AID 743069; active = well fitted curve in the direction sought with a large enough effect in the signal ratio in the repeat runs, not every such curve was filed as active; inconclusive = weak or mixed curves, or effect the other way; inactive = no such curve, though single readings can be large or run the other way; the % refers to the signal ratio). The settings on record: HEK293 ER-alpha-UAS-bla, beta-lactamase ratio, antagonist mode; series mostly up to 69.4 µM. In outline: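 Reporter cells (ER-alpha-bla, HEK293 background) are conditioned overnight in stripped-serum medium (2% charcoal-stripped FBS). Compound and 17beta-estradiol exposure runs 18 hr at 37C, 5% CO2.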
% is set by controls: 0 for no effect and ±100 for the full control effect.

Estrogen receptor (Homo sapiens), sequence (P03372 whole entry, looked up): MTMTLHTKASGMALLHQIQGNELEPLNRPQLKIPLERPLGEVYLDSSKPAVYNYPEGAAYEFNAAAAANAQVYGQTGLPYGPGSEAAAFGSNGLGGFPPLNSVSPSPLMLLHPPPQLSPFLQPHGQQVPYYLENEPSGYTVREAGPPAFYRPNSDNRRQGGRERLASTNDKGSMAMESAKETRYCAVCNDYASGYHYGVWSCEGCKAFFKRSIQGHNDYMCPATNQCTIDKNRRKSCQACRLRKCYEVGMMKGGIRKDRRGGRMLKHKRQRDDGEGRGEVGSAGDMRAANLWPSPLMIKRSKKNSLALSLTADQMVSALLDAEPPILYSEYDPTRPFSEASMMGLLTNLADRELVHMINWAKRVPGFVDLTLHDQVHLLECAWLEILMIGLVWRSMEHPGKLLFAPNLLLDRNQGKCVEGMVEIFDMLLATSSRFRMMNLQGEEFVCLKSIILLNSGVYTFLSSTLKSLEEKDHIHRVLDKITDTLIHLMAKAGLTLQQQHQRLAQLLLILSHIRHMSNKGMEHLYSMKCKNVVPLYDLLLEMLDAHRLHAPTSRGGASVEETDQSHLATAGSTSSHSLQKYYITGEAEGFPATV
Aromatase (Homo sapiens), sequence (P11511 whole entry, looked up): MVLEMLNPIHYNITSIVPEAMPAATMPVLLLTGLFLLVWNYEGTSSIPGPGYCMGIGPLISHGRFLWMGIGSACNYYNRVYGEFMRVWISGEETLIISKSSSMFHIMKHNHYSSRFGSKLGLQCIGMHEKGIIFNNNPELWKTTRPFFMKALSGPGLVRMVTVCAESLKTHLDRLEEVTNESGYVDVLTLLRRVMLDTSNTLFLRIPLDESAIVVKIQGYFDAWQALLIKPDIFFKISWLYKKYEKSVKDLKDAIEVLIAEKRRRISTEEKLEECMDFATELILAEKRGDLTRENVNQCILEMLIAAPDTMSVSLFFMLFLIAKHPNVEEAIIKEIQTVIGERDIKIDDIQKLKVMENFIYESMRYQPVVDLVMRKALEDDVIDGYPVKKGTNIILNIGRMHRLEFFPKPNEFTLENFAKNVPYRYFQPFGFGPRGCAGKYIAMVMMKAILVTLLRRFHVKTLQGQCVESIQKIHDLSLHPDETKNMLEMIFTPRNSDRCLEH

For `O=C1Cc2ccccc2N1c1c(Cl)cccc1Cl`, the compound was called inactive in assay [1]. Besides, the Potency entry (in assay [2]; in assay [6]; with Aromatase (Homo sapiens)) was “inactive” each time. Moreover, the results for the Potency in assay [3], in assay [4] and in assay [5] were 43.6 µM [inconclusive] (active), 10.9 µM (active) and 68.6 µM (active), respectively.

Turning to `CC(=O)[C@H]1[C@H](C#N)C[C@H]2[C@@H]3CC=C4C[C@@H](O)CC[C@]4(C)[C@H]3CC[C@@]21C`, in assay [1], the outcome was inactive. Moreover, the Potency entry (in assay [2]; in assay [3]; in assay [5]; in assay [6]; with Aromatase (Homo sapiens)) was “inactive” in each case.

As for `N#CCCN(CCO)CCO`, in assay [1], the call was inactive. Besides, the Potency entry in assay [7], in assay [2], in assay [3], in assay [4], in assay [5] and in assay [6] was “inactive” in each case. Besides, the Potency entry in the assay with Aromatase (Homo sapiens) was “inactive”.

`O=C(O)CCCCCCCCCCCBr`: the compound was called inactive in assay [1]. The Potency result in assay [7], in assay [2], in assay [3], in assay [4], in assay [5] and in assay [6] was “inactive” each time. Also, the Potency entry with Aromatase (Homo sapiens) is “inactive”.

On to `CC(C)COCC(CN(Cc1ccccc1)c1ccccc1)N1CCCC1` (centres undefined), for which the Potency result in assay [2], in assay [3], in assay [4], in assay [5] and in assay [6] was “inactive” throughout.

`C=C(C)[C@@H]1CCC2=CCC[C@@H](C)[C@]2(C)C1`: the result in assay [1] was inactive. Further, the Potency result in assay [7], in assay [2], in assay [3], in assay [5] and in assay [6] was “inactive” in each case.

`CC(=O)OCC(=O)NCCCOc1cccc(CN2CCCCC2)c1`: the Potency entry (in assay [2]; in assay [6]; with Aromatase (Homo sapiens)) was “inactive” throughout.

Consider `O=C1c2ccccc2C(=O)N1CCc1noc(-c2ccc(CN3CCCCCC3)s2)n1`, for which the result in assay [1] was inactive. In addition, the Potency result in assay [7], in assay [3] and in assay [6] was “inactive” each time. For the same compound, the Potency in assay [5] is 49.9 µM (active).

Turning to `CC(=O)Nc1ccc(C)cc1C`, in assay [1], the outcome was inactive. Moreover, the Potency result (in assay [2]; in assay [6]; with Aromatase (Homo sapiens)) was “inactive” throughout.

As for `O=C(O)C[C@H](NC(=O)OCc1ccccc1)C(=O)O`, the Potency entry in assay [7], in assay [2], in assay [3], in assay [4], in assay [5] and in assay [6] was “inactive” throughout. The Potency result with Aromatase (Homo sapiens) is “inactive”.

In the case of `OC(CCN1CCCC1)(c1ccccc1)C1CCCCC1` (centres undefined), the compound was called inactive in assay [1]. Moreover, the Potency result (in assay [2]; in assay [6]; in the assay with Aromatase (Homo sapiens)) was “inactive” in each case.

`Cc1[nH]cnc1CN1CCc2c(c3ccccc3n2C)C1=O`: the Potency entry (in assay [2]; in assay [6]; with Aromatase (Homo sapiens)) was “inactive” in each case.

For the compound `CCCCC(CC)CN` (centres undefined), the call in assay [1] was inactive. The Potency entry in assay [7], in assay [3], in assay [4], in assay [5] and in assay [6] was “inactive” in each case.

With `O=C(Cn1ccnc1[N+](=O)[O-])NCCO`, the call in assay [1] was inactive. Further, the Potency result (in assay [7]; in assay [3]; in assay [4]; in assay [5]; in assay [6]; in the assay with Aromatase (Homo sapiens)) was “inactive” each time.

In the case of `CCCCCC[C@@H](O)C/C=C\CCCCCCCC(=O)O`, in assay [1], the call was inactive. Besides, the Potency entry (in assay [2]; in assay [6]; with Aromatase (Homo sapiens)) was “inactive” each time.

Take `O=C(CCc1ccc(O)cc1)c1c(O)cc(O)cc1O`: in assay [1], the compound was classed as inactive. The Potency in assay [3] is 14.1 µM [inconclusive] (active); in assay [4], 4.96 µM (active). The Potency entry in assay [5] and in assay [6] was “inactive” throughout.

With `O=C(O)CCc1nc(-c2ccccc2)c(-c2ccccc2)o1`, the compound was called inactive in assay [1]. Also, the Potency result (in assay [7]; in assay [2]; in assay [3]; in assay [5]; in assay [6]; with Aromatase (Homo sapiens)) was “inactive” in each case.

For the compound `CN(C(=O)CN(CCO)CC(=O)N(C)C(C)(C)Cc1ccccc1)C(C)(C)Cc1ccccc1`, in assay [1], the compound was called inactive. Also, the Potency entry in assay [2] and in assay [6] was “inactive” each time.

In the case of `O=C=Nc1cccc(C(F)(F)F)c1`, the compound was classed as inactive in assay [1]. In addition, the Potency entry in assay [2], in assay [3], in assay [4], in assay [5] and in assay [6] was “inactive” throughout.

On to `C=C/C(C)=C/C/C=C(\C)CCC=C(C)C`, for which, in assay [1], the outcome was inactive. Also, the Potency result in assay [7], in assay [2], in assay [3], in assay [4], in assay [5] and in assay [6] was “inactive” each time. Besides, in the assay with Aromatase (Homo sapiens), the Potency entry is “inactive”.

For `CCOc1cccc(-n2cc(C(=O)N3CCN(c4cc(C(=O)O)c5ccccc5c4)CC3)nc2-c2ccc(C)cc2)c1`, in assay [1], the call was inactive. For the same compound, the Potency result (in assay [6]; with Aromatase (Homo sapiens)) was “inactive” throughout.

As to `O=c1c(O)c(-c2ccc(O)cc2)oc2cc(O)cc(O)c12`, the compound was called inactive in assay [1]. Besides, the Potency entry in assay [2] and in assay [6] was “inactive” in each case.

As for `C[C@]12CC[C@@H]3c4ccc(O)cc4CC[C@H]3[C@@H]1CC[C@@H]2OC(=O)CCC1CCCC1`, in assay [1], the compound was called inactive. For the same compound, the Potency result in assay [2], in assay [5] and in assay [6] was “inactive” in each case. For the same compound, the Potency in assay [3] is 1.2 nM [inconclusive] (active) and 0.5 nM [inconclusive] (active); with Aromatase (Homo sapiens) it was “inactive and 61.1 µM (active)”. Also, the activation in assay [4] was 60.2% (active) and 48.5% (active) and 30.3% (active).

With `CN1CCCC(n2nc(Cc3ccc(Cl)cc3)c3ccccc3c2=O)CC1` (centres undefined), the Potency result (in assay [7]; in assay [2]; in assay [3]; in assay [4]; in assay [5]; with Aromatase (Homo sapiens)) was “inactive” throughout.

Consider `CN(C)CCN1C(=O)c2ccccc2N(C)c2ccccc21`, for which the compound was classed as inactive in assay [1]. The Potency entry in assay [7], in assay [2], in assay [3], in assay [4], in assay [5] and in assay [6] was “inactive” in each case. Moreover, the Potency entry in the assay with Aromatase (Homo sapiens) is “inactive”.

Turning to `CCCCCCCCOc1ccc(C(=O)O)cc1`, the compound was classed as inactive in assay [1]. In addition, the Potency entry in assay [2] and in assay [6] was “inactive” throughout.

On to `CC(CN(C)C)C(C)(O)Cc1ccc(Cl)cc1` (centres undefined), for which, in assay [1], the result was inactive. In addition, the Potency entry (in assay [7]; in assay [2]; in assay [3]; in assay [4]; in assay [5]; with Aromatase (Homo sapiens)) was “inactive” throughout.

Take `CCOC(=O)/C=C/C(=O)OCC`: the Potency entry in assay [7], in assay [2], in assay [3], in assay [4], in assay [5] and in assay [6] was “inactive” in each case. Also, the Potency entry with Aromatase (Homo sapiens) was “inactive”.

For `Cc1cc(O)ccc1O`, the outcome in assay [1] was inactive. Further, the Potency entry in assay [2] and in assay [6] was “inactive” in each case.
